EP2 mod: EP2 receptor (human) modulation. induction, % at 25 µM. EP2-expressing cells, cAMP HTRF FRET, PGE2 co-stimulation. 260,000 tested, 0.83% active. P43116. AID 940;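 active = compounds whose cAMP rise, as percent of the full-agonist control response, exceeds 60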;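 note: rat C6 glioma line stably carrying human EP2 under a CMV promoter; the protocol text gives 20 µM as final concentration; 100% = response of wells given 1 µM PGE2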
Target sequence (P43116 whole entry, looked up): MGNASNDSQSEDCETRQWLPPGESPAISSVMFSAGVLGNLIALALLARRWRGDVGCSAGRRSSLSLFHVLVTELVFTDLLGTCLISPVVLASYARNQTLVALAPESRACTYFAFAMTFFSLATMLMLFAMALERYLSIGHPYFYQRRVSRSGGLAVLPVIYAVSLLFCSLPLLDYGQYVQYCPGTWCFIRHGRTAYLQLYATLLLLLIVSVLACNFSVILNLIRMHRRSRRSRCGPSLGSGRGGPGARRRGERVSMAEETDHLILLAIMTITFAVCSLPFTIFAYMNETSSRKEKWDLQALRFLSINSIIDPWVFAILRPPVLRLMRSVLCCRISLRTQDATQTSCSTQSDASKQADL
KCC2 mod: modulates chloride dependent transport by human KCC2; Q9H2X9; KCC2 cells, thallium flux FluoZin-2 fluorescence; B-score of Tl+ flux slope (higher = more flux/activation; lower = inhibition) at 10 µM; 190,000 tested, 2.2% active; AID 1456;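 active = thallium flux slope and its plate-corrected score both differing from the plate sample mean at a set confidence after two filtering rounds, in either direction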;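 note: slope of fluorescence scaled to starting intensity during 10 to 20 s after thallium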
PGE2 EP2 inh: blocks the human prostaglandin E2 receptor EP2 | P43116 | inhibition, % at 25 µM | AID 1422 | 260,000 tested, 0.52% active | C6 glioma cells expressing human EP2, cAMP TR-FRET; cells stimulated with saturating PGE2;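 active = percent inhibition above 40 after rounding to a whole number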;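 note: rat C6 glioma host cells with rolipram phosphodiesterase inhibitor present; the protocol text gives 20 µM as final concentration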
S1P3 antagonist: S1P3 (human) receptor antagonism; Q99500; CHO S1P3 NFAT-BLA reporter, FRET fluorescence, antagonist mode; inhibition, % at 4.98 µM; 170,000 tested, 0.27% active; AID 485;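 active = inhibition above the plate cutoff, the mean inhibition of test wells on that plate plus 3 SD, cut at about 28% in these data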;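 note: cells challenged with S1P at its EC80 of 0.8 µM; blue over green emission ratio from cleaved BLA substrate after 4 h stimulation; 0% = S1P-stimulated wells and 100% = unstimulated DMSO-only wells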
Target sequence (Q99500 whole entry, looked up): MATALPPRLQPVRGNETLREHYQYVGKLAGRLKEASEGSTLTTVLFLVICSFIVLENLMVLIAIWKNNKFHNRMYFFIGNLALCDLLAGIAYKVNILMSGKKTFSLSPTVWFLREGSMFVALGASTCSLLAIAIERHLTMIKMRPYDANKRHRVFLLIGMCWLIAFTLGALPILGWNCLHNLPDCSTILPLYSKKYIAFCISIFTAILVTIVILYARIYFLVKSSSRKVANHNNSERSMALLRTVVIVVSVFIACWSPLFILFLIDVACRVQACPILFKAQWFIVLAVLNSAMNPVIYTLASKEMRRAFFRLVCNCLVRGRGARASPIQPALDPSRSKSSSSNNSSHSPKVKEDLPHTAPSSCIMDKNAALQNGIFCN
KCC2 sec1: confirmation of human KCC2 transport modulators | shares compounds with KCC2 mod | HEK293-KCC2, thallium flux, FluoZin2 fluorescence; hits give high values | normalised thallium flux (F/F0 slope) at 10 µM | 3,700 tested, 15% active;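 active = thallium flux slope above the same plate's solvent-only control mean plus 3 SD; inconclusive = the two replicate wells disagree; inactive = no significant difference from solvent-only control wells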
KCC2 bumet counter: thallium flux despite bumetanide block in KCC2 cells, secondary assay 3. shares compounds with KCC2 mod. HEK293-KCC2 + bumetanide/ouabain, thallium flux FluoZin2; hits give high values. normalized thallium flux at 10 µM. 3,700 tested, 49% active. AID 1714;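 active = thallium entry rate above the same plate's blocked-transporter control wells by more than 3 SD; inconclusive = the two repeat wells disagree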;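 note: raw slope of fluorescence over initial fluorescence between 10 and 20 s after thallium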
KCC2 sec2: KCC2 (human) modulation, second secondary assay. shares compounds with KCC2 mod. HEK293-KCC2, thallium flux FluoZin2 fluorescence; actives lie on both sides; F/F0 rise rate, 10–20 s post-thallium. normalized thallium flux at 10 µM. 3,700 tested, 23% active;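 active = thallium flux slope more than 3 SD above or below the plate's solvent-only control mean, mostly below; inconclusive = the two repeat wells disagreed; inactive = no significant shift from solvent-only controls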;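 note: raw slope with 0.1% DMSO as baseline and bumetanide as block control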
HEK counter1: acts in parental HEK cells, KCC2 counter-screen | shares compounds with KCC2 mod | HEK293 parental cells, thallium flux FluoZin2, ouabain; baseline-ratio fluorescence slope, 10–20 s after thallium | 3,700 tested, 46% active | AID 1716 | thallium flux rate (normalised fluorescence) at 10 µM;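 active = thallium flux rate significantly above the same plate's solvent-only control wells, beyond their mean plus 3 SD; inconclusive = the two replicate wells gave conflicting results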
KCC2 ouabain: KCC2 (human) modulation, ouabain retest | shares compounds with KCC2 mod | HEK293-KCC2, thallium flux FluoZin2 fluorescence; bidirectional: low = inhibitor, high = activator | raw Tl+ flux slope (below DMSO = inhibition, above = activation) at 10 µM | 3,700 tested, 48% active | AID 1717;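 active = thallium flux slope beyond 3 SD from same-plate DMSO control mean in most replicates, usually higher, sometimes lower; inconclusive = repeat tests gave conflicting results; inactive = no significant difference from controls in most replicates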;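 note: slope of initial-normalized fluorescence between seconds 10 and 20 after thallium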
HEK293 Tl flux2: parental HEK flux effect, counter-screen 2; thallium flux slope at 10 µM; 3,700 tested, 33% active; HEK293 parental, thallium flux FluoZin-2 fluorescence slope; shares compounds with KCC2 mod;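 active = thallium flux slope above the same plate's solvent-control mean plus 3 SD in both duplicate wells; inconclusive = duplicate wells that disagreed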;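 note: run without ouabain in cells lacking the KCC2 cotransporter; slope of fluorescence scaled to its starting value between 10 and 20 s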
Active calls of the source: *; ? = inconclusive; · = no result given. Hits are enriched below; roughly 3.1% of the tested compounds scored in any of these assays.

SMILES	EP2 mod	KCC2 mod	PGE2 EP2 inh	S1P3 antagonist	KCC2 sec1	KCC2 bumet counter	KCC2 sec2	HEK counter1	KCC2 ouabain	HEK293 Tl flux2
CCc1nn(CCCC(=O)N2CCc3ccccc3C2)c(=O)c2cc3occc3n12	12	-5.8*	26	6	0.0075	0.006	0.03	0.0062	0.014*	0.01
Cc1nn(CCCC(=O)N2CCc3ccccc3C2)c(=O)c2cc3sccc3n12	-43	-6.5*	·	-40	0.0058	0.0051	?	?	0.012*	0.011
CCSS(=O)(=O)c1cccc2cccnc12	-38	3.9*	14	-2	?	0.0079*	0.034	0.01*	?	0.014*
Cc1cccc(OCC(=O)Nc2ccccc2N2CCN(C(=O)C(C)C)CC2)c1	34	·	6	·	·	·	·	·	·	·
COc1ccccc1N(CC(=O)Nc1c(C)n(C)n(-c2ccccc2)c1=O)S(=O)(=O)c1ccc(C)cc1	23	-0.8	2	1	·	·	·	·	·	·
N#Cc1c(-c2ccccc2)cc(-c2ccco2)[nH]c1=O	7	·	15	·	·	·	·	·	·	·
Cc1ccc(C(=O)Nc2sc(C)c(C)c2C(=O)c2ccccc2)cc1	29	0.037	7	-6	·	·	·	·	·	·
Cc1ncc(-c2ccncc2)c(C2CCCN(C(=O)Cc3ccc(F)cc3)C2)n1 (configuration not stated)	-23	·	·	·	·	·	·	·	·	·
O=c1[nH]c(=O)n(-c2ccc(Cl)cc2)c(O)c1C=Nc1ccccc1O	-37	·	11	·	·	·	·	·	·	·
O=C(Cc1csc(Nc2nc(=S)[nH]c3ccccc23)n1)N1CCN(c2cccc(Cl)c2)CC1	-67	25*	10	-13	?	0.075*	0.036	0.03*	0.053*	0.014*
COC(=O)c1c(NC(=O)Cc2cccs2)sc(C(=O)Nc2cccc(OC)c2)c1C	-4	·	9	·	·	·	·	·	·	·
COc1ccccc1-c1cc(C(=O)NC(c2ccccc2)c2cccnc2)no1 (configuration not stated)	-56	·	3	·	·	·	·	·	·	·
O=C(Nc1nnc(SCc2ccc(F)cc2)s1)C1Cc2ccccc2CN1C(=O)c1ccco1 (configuration not stated)	51	-3.3*	8	·	0.0071	0.0053	0.025*	0.0081	0.017*	0.01
Cc1ncoc1C(=O)N1CCCC(C(=O)c2ccc(-c3ccccc3)cc2)C1 (configuration not stated)	-95	-3.3*	14	4	?	0.0062	0.03	0.0065	0.021*	?
O=C(CN1CCC(n2cnc3cccnc32)CC1)N1CCOCC1	0	·	3	·	·	·	·	·	·	·
COc1ccc(-c2cc(C(F)(F)F)nc(SCC(=O)NCCCn3ccnc3)n2)cc1	-99	·	33	·	·	·	·	·	·	·
CN1C(C(=O)NCc2cccc(Br)c2)CC2Cn3c(nc4cc(Cl)c(Cl)cc43)C21 (configuration not stated)	-20	-3.4*	5	·	0.0085	0.0061	0.033	0.0074	0.018	0.01
C=CCn1c(Cc2ccccc2)n[nH]c1=S	9	0.63	13	-39	·	·	·	·	·	·
CCn1c(SCC(=O)Nc2ccc(OC)cc2OC)nnc1-c1ccncc1	5	·	5	·	·	·	·	·	·	·
O=[N+]([O-])c1ccc(-c2nnc(-c3ccccc3)c(NCCCO)n2)cc1	13	-0.31	6	-5	·	·	·	·	·	·
CCCCCCn1c(-c2cccs2)n[nH]c1=S	47	46*	17	14	0.0061	0.084*	0.068*	0.063*	0.067*	0.057*
N#CCc1nc2ccccc2o1	-23	·	12	·	·	·	·	·	·	·
Cc1ccc(CNc2c(-c3cnn(C)c3C)nc3cnccn23)cc1	-30	·	·	·	·	·	·	·	·	·
COc1ccc(Nc2nc(N3CCCC3)nc(N3CCCC3)n2)c(OC)c1	20	-2.4*	6	·	?	0.0066	0.034	0.0082	0.023	0.011
O=C(CCSCc1cccc(Cl)c1)NCCc1ccccc1	-1	-3.2	5	13	·	·	·	·	·	·
SMILES	EP2 mod	KCC2 mod	PGE2 EP2 inh	S1P3 antagonist	KCC2 sec1	KCC2 bumet counter	KCC2 sec2	HEK counter1	KCC2 ouabain	HEK293 Tl flux2
C[N+]1(Cc2ccccc2Br)CCOCC1	0	·	12	·	·	·	·	·	·	·
CC(C)n1c(=O)oc2cc(S(=O)(=O)N3CCCCC3CN3CCCCC3)ccc21 (configuration not stated)	-59	·	5	·	·	·	·	·	·	·
O=C(c1cnn(-c2ccc(F)cc2)c1)N1CCC(OCc2ccccc2)CC1	-47	·	7	·	·	·	·	·	·	·
CCn1cc(Br)c(C(=O)NC(=S)Nc2ccc(C(=O)OC)cc2)n1	27	6.2*	9	-9	0.011	0.018*	0.034	0.013*	0.026	0.012*
Cc1ccc(NC(=O)CSc2nnc3n(CC(=O)NC4CCCCC4)c4ccccc4n23)cc1C	-33	·	15	·	·	·	·	·	·	·
Cn1c(N2CCCC(C(=O)NC3CCCCC3)C2)nc2ccccc21 (configuration not stated)	-22	·	·	·	·	·	·	·	·	·
CC(=O)NC1(c2ccccc2F)CCN(CC(=O)N(C)C2CCCCC2)CC1	-5	·	·	·	·	·	·	·	·	·
OCCOCCN1CCN(C(c2ccccc2)c2ccc(Cl)cc2)CC1 (configuration not stated)	15	0.45	20	12	·	·	·	·	·	·
CCN(CCCn1c(=S)[nH]c2ccc(N3CCOCC3)cc2c1=O)c1ccccc1	33	4.9*	2	1	0.012*	0.017*	0.03	0.0095*	0.052*	0.011*
COc1ccccc1NC(=O)c1cc(Cl)ccc1NC(=O)c1ccco1	30	·	13	·	·	·	·	·	·	·
COc1cc(-c2c(C#N)c(N)nc(SCc3ccncc3)c2C#N)cc(OC)c1OC	-18	·	11	1	0.0085	0.0065	0.029	0.0072	?	?
COc1cccc(-c2nnc(NC(C)=O)o2)c1	12	-0.011	10	-9	·	·	·	·	·	·
N#Cc1nc(Cc2cccc3ccccc23)oc1NCCN1CCOCC1	6	-4.5*	20	·	0.0059	0.0047	0.023*	0.0069	?	0.01
COc1ccc(N2C(=O)C(OC(C)=O)C2c2ccc(C)cc2)cc1 (configuration not stated)	28	0.009	9	-24	·	·	·	·	·	·
Cc1cc(NS(=O)(=O)c2ccc(NC(=O)c3oc4ccccc4c3C)cc2)no1	-20	-2.9*	7	·	0.0086	0.0073	0.033	0.0044	?	0.012
CN1C(=O)/C(=C/c2ccccc2OCc2ccccc2)NC1=S	17	9.7*	10	-19	0.0088	0.013*	0.033	0.0098*	?	0.01

Assay outcomes (PubChem BioAssay)
